From PubChem BioAssay
KKLEB tox: counter-screen for CF NF-kB inhibitors: cytotoxicity; KKLEB CF airway cells viability, ATPlite luminescence, overnight; stronger effect = lower value; cells stimulated with P. aeruginosa culture filtrate; activity change (cytotoxicity), % at 5 µM; hit rate 0.36% among 360,000; AID 602141;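 active = corrected activity change at or below -50% at 5 µM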
MITF TRPM1 inh: inhibitors of MITF-driven TRPM1 promoter in melanoma cells; SK-MEL-5 TRPM1 promoter luciferase, 24 h; inhibition, % at 12.5 µM; AID 488899; hit rate 0.83% among 330,000;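 active = mean inhibition across replicates of 60% or more, whatever share of single replicates reaches that level; inconclusive = some that reach 60%, reason not given; inactive = mean inhibition across replicates below 60%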
CF NFkB inh: blocks PAF-induced NF-kB reporter in cystic fibrosis cells | KKLEB NF-kB-GFP reporter, GFP fluorescence overnight | inhibition, % at 5 µM | hit rate 0.86% among 360,000;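 active = at least 50% inhibition at 5 µM, scaled per plate between neutral and stimulator controls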;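 note: PAF is a Pseudomonas aeruginosa culture filtrate used as stimulus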
HIF-2a inh: blocks HIF-2a reporter activity; hit rate 0.72% among 360,000; inhibition, % at 18.8 µM; AID 624352; 786-0 RCC cells HIF-2a reporter, luciferase luminescence, overnight;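 active = inhibition of the luminescence signal of 40% or more relative to plate controls, in a single-dose primary screen at 18.75 µM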
Peg3 prom inh-1: inhibitors of Peg3 promoter | HeLa PEG-Prom luciferase reporter, luminescence, overnight | inhibition, % at 20 µM | hit rate 1.7% among 360,000 | AID 588405;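 active = inhibition of at least 50% at 20 µM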
Shn3 3UTR inh: Schnurri-3 reporter inhibition in Clone20 osteoblasts; Clone20 osteoblast Shn3 3'UTR firefly luciferase, 24 h; hit rate 0.52% among 360,000; inhibition, % at 12.5 µM;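 active = mean inhibition of at least 75% with every replicate also reaching 75%; inconclusive = mean inhibition at least 75% but some replicate below; inactive = mean inhibition below 75%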
Peg3 prom inh-2: confirmation of Peg3 promoter inhibitors. AID 602417. HeLa PEG-Prom luciferase reporter, luminescence, overnight. inhibition, % at 20 µM. shares compounds with Peg3 prom inh-1. hit rate 84% among 1,300;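 active = at 20 µM dose, 40% or more inhibition averaged across four replicates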
Numbers stand for hits; n = inactive; u = inconclusive; x = no result given. Only some compounds are listed: those with a hit (about 2.8% of all), similar ones and a draw of the others.

SMILES	KKLEB tox	MITF TRPM1 inh	CF NFkB inh	HIF-2a inh	Peg3 prom inh-1	Shn3 3UTR inh	Peg3 prom inh-2
COc1cc(OC)cc(-c2c(-c3cccs3)c3cc(-c4ccc(N(C)C)nc4)ccc3n2C)c1	n	n	n	n	52	n	n
CC[C@@]1(c2ccccc2)C(=O)N(C(=O)OC)N1C(=O)OC	n	n	n	n	n	n	x
CCCCCCN1C=CC(=C2C(=O)c3ccccc3C2=O)C=C1	-58	80	n	n	58	n	43
CC1(C(=O)NS(=O)(=O)c2cccc(Cl)c2)CCN1C(=O)C1CCCCC1 (stereo not drawn)	n	x	n	n	n	n	x
COc1ccc(C)cc1Nc1n[n+](-c2ccccc2)c(-c2ccc(N(C)C)cc2)s1	n	n	n	n	62	n	50
COc1cc(CN(C)C)cc(C=O)c1O	n	n	n	n	n	n	x
COc1ccccc1NC(=O)c1cc(Sc2nncn2C)nc2ccccc12	n	n	n	n	n	n	x
CC1CCC(C(C)C)C(OC(=O)C[n+]2cc(-c3ccc(Cl)cc3)n3c2CCC3)C1 (stereo not drawn)	n	n	n	n	n	n	x
COc1ccc(C2C3=C(Nc4ncnn42)c2ccccc2CCC3)cc1 (stereo not drawn)	n	n	n	n	n	n	x
O=C(CCn1cnc(-c2ccccc2)c1-c1ccccc1)N/N=C/c1ccccc1O	n	n	n	n	55.6	u	69.7
CN1CCN(c2ccc(-c3cccc(NC(=O)COc4ccc(Cl)cc4Cl)c3)nn2)CC1	-58	n	n	n	54	n	n
COc1ccc(C(=O)Nc2nnc(-c3ccco3)s2)cc1	n	n	n	n	63	n	n
COc1cc(OC)c(OC)cc1CCC(C)NCCC(c1ccccc1)c1ccccc1 (stereo not drawn)	n	n	n	n	97	u	88
CC(C)N1CC(COc2ccc(Cl)cc2Cl)OC1=O (stereo not drawn)	n	n	n	n	n	n	x
Cc1ccc(NC(=O)c2nc[nH]c2C(=O)NCCCCCCNC(=O)c2[nH]cnc2C(=O)Nc2ccc(C)cc2)cc1	n	n	n	n	n	n	x
COC(=O)c1cc(=O)n(CCc2ccccc2)c(=Nc2ccc(F)cc2)s1	n	x	n	n	n	n	x
CCCCn1nc(C(=O)N2CCN(S(=O)(=O)c3ccccc3)CC2)c2ccccc2c1=O	n	n	n	n	n	n	x
Cn1c(N)c(C(=O)COC(=O)COc2ccc(Cl)cc2Cl)c(=O)n(C)c1=O	n	n	n	n	n	n	x
CCC(=O)NC(c1ccc(OC)c(OC)c1)c1cc(Cl)c2cccnc2c1O (stereo not drawn)	n	n	n	n	55.3	u	62.8
Cc1nc2ccc(NS(=O)(=O)c3ccc(Br)cc3)cc2s1	n	n	n	n	n	n	x
COc1cccc2sc(=NC(=O)CS(=O)(=O)c3ccc(F)cc3)n(C)c12	n	n	n	n	n	n	x
O=C1c2ccccc2C(=Cc2cccnc2)c2ccccc21	n	x	n	n	n	n	x
Cn1cc([N+](=O)[O-])c(C(=O)Nc2ccc(C(=O)N3CCCCC3)cc2)n1	n	n	n	n	n	n	x
CCc1ccc(/C=C2\SC(=S)N(CCCC(=O)NC3=NCCS3)C2=O)cc1	n	x	n	82.8	72.3	n	70.5
c1ccc(CNc2nc(NCc3cccs3)nc3ccsc23)cc1	n	x	n	n	n	n	x
SMILES	KKLEB tox	MITF TRPM1 inh	CF NFkB inh	HIF-2a inh	Peg3 prom inh-1	Shn3 3UTR inh	Peg3 prom inh-2
COc1ccc2nc3n(c(=O)c2c1)-c1cc2ccccc2cc1C(=O)NC3Cc1ccc(O)cc1 (stereo not drawn)	n	x	n	n	78.0	n	86.2
OCCN1CCN(CCCN2c3ccccc3Sc3ccc(Cl)cc32)CC1	n	n	n	n	n	n	x
Cc1ccc(NC(=S)NC(NC(=O)c2ccccc2)C(Cl)(Cl)Cl)c(C)c1 (stereo not drawn)	n	n	n	n	n	n	x
Cc1cc(C(=O)OCC(=O)c2ccc(Cl)c([N+](=O)[O-])c2)c2cccc(C)c2n1	n	n	n	n	n	n	x
COc1ccc(Nc2nc(NCCO)nc(N3CCCC3)n2)cc1	n	n	n	n	n	n	x
O=[N+]([O-])c1ccc(-c2nc(Nc3cccc(O)c3)c3ccccc3n2)cc1	n	n	n	n	81	n	91
CCOC(=O)CSc1nc(C)cc(C)c1C#N	n	n	n	n	n	n	x
CS(=O)(=O)c1ccc(Cl)c(NC(=O)CCCc2nc3ccccc3c(=O)[nH]2)c1	n	n	n	n	n	n	x
COc1ccccc1CNC(=O)c1c(N)n(CCCN2CCOCC2)c2nc3ccccc3nc12	n	n	n	n	60	n	85
COc1ccc(NC(=O)c2cc(-c3ccccn3)nc3ccccc23)cc1S(=O)(=O)N(C)C	n	n	n	n	61	n	54
Nc1c(C(=O)Nc2nc3ccccc3s2)sc2nc(-c3cccs3)ccc12	n	u	n	n	95	n	64
Cc1ccc(C(=O)N(CCCN(C)C)c2nc3ccc(Cl)cc3s2)cc1C	n	n	n	n	56	n	93
CC(C)c1ccc(C2NC(=S)NC3=C2C(=O)CC(C)(C)C3)cc1 (stereo not drawn)	n	n	n	n	n	n	x
O=C(COc1ccc2c(c1)CCC2)Nc1ccccn1	n	n	n	60	75	n	67
O=S(=O)(CC(CN1CCCCC1)N1CCCCC1)c1ccccc1 (stereo not drawn)	n	n	n	n	67	n	88
CN(C)S(=O)(=O)c1ccc(-c2csc(N/N=C/c3ccc(O)cc3)n2)cc1	n	72	82	n	96	n	98
c1cc2c3c(cccc3c1)NC1(CCC3(CC1)Nc1cccc4cccc(c14)N3)N2	n	n	n	n	76.0	n	75.0
Cc1ccc(-n2c(N)c(C(=O)Nc3c(C)n(C)n(-c4ccccc4)c3=O)c3nc4ccccc4nc32)cc1	n	n	n	n	76	n	51
CC(=O)c1cccc(-c2ccnc3c2CC(C(=O)Nc2cccc(NS(C)(=O)=O)c2)O3)c1 (stereo not drawn)	n	x	n	n	58.6	n	56.6
CCCN(CC(=O)Nc1ccccc1OC)C(=O)c1ccc(=O)[nH]c1	n	n	n	n	n	n	x
COc1ccc(C(=O)OCC(=O)N2CCCCC2)cc1[N+](=O)[O-]	n	n	n	n	n	n	x
COc1cccc(-c2sc3ccc(OC)cc3c2-c2ccc(OCCN(C)C)cc2)c1	n	n	n	n	100.0	n	70.7
OCCN1CCN(C2CCC(c3ccc(F)cc3)c3ccc(F)cc32)CC1 (stereo not drawn)	n	n	n	n	56	x	73
O=C(Nc1nc2cc3c(cc2s1)OCCO3)c1ccco1	n	u	n	71	66	n	62
Cc1cc(C)nc(NC(=O)c2c(F)c(F)c(F)c(C(=O)Nc3cc(C)cc(C)n3)c2F)c1	n	x	n	n	90.5	n	72.3
